# From PubChem BioAssay
# Lassa entry inh: blocks Lassa virus binding to or entry into cells; Lassa virus pseudotype entry inhibition, cell reporter; Potency, µM (doses to about 37.9 µM), for the others: at the top dose activity change, negative = inhibition, most hits filed as inhibitors; 1.2% of 300,000 active; calls by dose curve; tested in HEK293 cells; note: potency is the fitted concentration of half-maximal effect; % is set by controls: 0 for no effect and ±100 for the full control effect; nearly all actives have a fitted effect of over 50% in size
# MARV entry inh: inhibitors of Marburg virus binding or cell entry; Marburg virus pseudotyped entry inhibition, cell reporter; 1.8% of 300,000 active; Potency, µM (series often up to 37.8 µM), inactives show top-dose activity change, negative = inhibition, hits mostly inhibitors; AID 540276; calls by dose curve; tested in HEK293 cells; note: potency is the fitted concentration of half-maximal effect; % is set by controls: 0 for no effect and ±100 for the full control effect
# Shiga toxin inh: inhibitors of Shiga toxin in Vero cells | Vero cells, Shiga toxin protein synthesis inhibition reporter | inhibition, % at 38.7 µM | 9.2% of 290,000 active | AID 2315; in the data active = inhibition mostly above about 28%, no sharp cut-off; inactive = mostly below about 43%; note: 0% is about no effect
# FMDV inh: antivirals against foot and mouth disease virus | FMDV antiviral cell-based qHTS | Potency, µM (series often up to 57.9 µM), inactives show at the top dose activity change, negative = inhibition, actives largely listed as inhibitors | 1.2% of 410,000 active; calls by dose curve; tested in HEK293T cells; note: read-out not given here; potency is the fitted concentration of half-maximal effect; % is set by controls: 0 for no effect and ±100 for the full control effect; nearly all actives have a fitted effect of over 45% in size
# Cycloheximide cs: affects cycloheximide protein synthesis inhibition readout, counter-screen; 12% of 300,000 active; max response, %; AID 2314; cell reporter, cycloheximide protein synthesis inhibition counterscreen; in the data active = max response mostly above about 13%, no sharp cut-off; inactive = mostly below about 14%; note: read at 38.3 µM for the half of the compounds with a filed dose; 0% is about no effect
# HCV inhibitor: HCV inhibition | Huh7.5.1 HCVcc-Cre infection, luciferase reporter, 44 h | Potency, µM (titrated, usually from 41.8 µM), without a hit: top-dose activity change, negative = inhibition, actives largely listed as inhibitors | 3.4% of 340,000 active | AID 651820; active = well fitted inhibition curve with a large enough effect; inconclusive = small, poorly fitted or top-dose-only effect, or another doubt; inactive = no such curve, though single readings can be large or run the other way; note: potency is the fitted concentration of half-maximal effect; % is set by controls: 0 for no effect and ±100 for the full control effect
#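 A cell-based infection assay in which seeded cells (1,000 per well) receive test compound after 4 h, are inoculated with HCVcc-Cre at approximately 0.5 moi, and are incubated 44 h before luminescence detection.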
# * marks the source's active call; other numbers are inactive results; ? = inconclusive; · = no result shown; + = active, no number; ! = a repeat was not active; [ ] = another dose, or the depositor's remark. Hits are enriched below; roughly 13% of the tested compounds scored in any of these assays.
SMILES,Lassa entry inh,MARV entry inh,Shiga toxin inh,FMDV inh,Cycloheximide cs,HCV inhibitor
CCOC(=O)COn1c(-c2cccc(Cl)c2)nc2ccc([N+](=O)[O-])cc21,18.2%,2.3%,63.5*,36.4%,76.1*,-29.1%
Cc1ccc(NCSc2ccc(Cl)cc2)cc1,20.5%[46.1 µM],8.8%[46.1 µM],·,28.5%,·,10µM*
Fc1ccccc1Nc1nc(NCc2ccco2)nc(N2CCOCC2)n1,0.0%,?,-13.2,-20.1%,-1.4,35.5µM*
COc1ccc(Cc2nnc(NC(C)=O)s2)cc1,-4.7%,28.4%[46.1 µM],29.4,4.7%,10.9,8.1%
O=C(OC1CNC(C#Cc2cc3ncnc(Nc4ccc5c(cnn5Cc5ccccc5)c4)c3s2)C1)N1CCOCC1 (stereo not drawn),1.25µM*,·,·,·,·,·
O=C1/C(=C\c2ccc(Br)o2)Cc2ccccc21,?,2.6%,52.8*,73.4%,72.7*,-11.6%
CCOc1ccccc1NC(=O)c1cc(-c2cc(OC)c(OC)c(OC)c2)nc2ccccc12,11.2µM*,?,9.3,-23.5%,-3.7,8.91µM*
O=C(Nc1ccc(Cl)cc1)c1ccc(CN2CCc3ccccc3C2)cc1,·,·,15.1,-3.8%,19.1,1.58µM*
O=C(CSc1nc(C2CC2)nc2ccccc12)N1CCCCC1,-30.0%[46.1 µM],?,-4.6,-14.6%,-4.6,-21.0%
C=CCOc1ccc2ccccc2c1/C=N/O,7.4%,9.7%,10.1,-1.9%,1.5,-11.6%
CC(/C=N/Nc1nnc2c(n1)[nH]c1ccccc12)=C\c1ccco1,1.8%,-10.9%,65.1,31.9%,32.0*,-1.1%
CN(C)c1oc(-c2ccccc2)nc1C#N,8.8%,-16.9%,-10.9,23.7%,-4.0,-17.6%
CCN(CC)c1ccc(C(=O)NCc2ccc3c(c2)CCN3C(=O)c2cccc(C)c2)cc1,-21.2%[46.1 µM],·,·,-13.6%,·,·
O=C1c2ccccc2-c2n[nH]c3cccc1c23,14.7%,?,·,8.2%,·,?
O=c1c(Cc2ccccc2)c(O)c2cccc3c4c(n1c23)CCCC4,18.7%,6.0%,0.6,-3.0%,-1.6,24.2%
CC(C)CN1C(=O)c2ccc(C(=O)Nc3ccncc3)cc2C1=O,10.3%,2.9%,-3.2,12.6µM*,0.5,5.8%
CC(C)[C@H](NC(=O)c1cccc(S(=O)(=O)N2CCOCC2)c1)C(=O)Nc1nc2ccccc2s1,?,?,+,51.6%,25.7*,?
C/C(N)=C(/C#N)C(=O)COC(=O)c1ccccc1O,?,-14.0%,+,60.9%,24.0*,-1.6%
O=C(CCn1cccn1)N1CCCC(N2CCN(c3cccc(C(F)(F)F)c3)CC2)C1 (stereo not drawn),?,-20.8%,-3.4,-8.0%,1.4,-23.4%
CCCCCCSc1cc(-c2nc3ccc(C)cn3c2NCc2ccccc2)ccc1OC,·,·,·,39.8µM*!,·,-15.6%[8.37 µM]
O=C(O)c1ccccc1C(=O)c1ccc(-c2ccccc2)cc1,·,·,92.0*,45.4%,44.4*,15.5%
O=C(CC(C(=O)c1ccccc1)c1ccccc1)c1ccccc1 (stereo not drawn),?,?,·,8.4%,·,-26.2%
COc1ccc2oc(C(=O)OCC(=O)N3CCN(S(=O)(=O)c4ccccc4)CC3)c(C)c2c1,-16.6%,?,·,-18.7%,·,-15.4%
O=C(Nc1ccn(-c2ccccc2)n1)c1ccccc1Br,·,·,50.5*,51.7%,37.6*,3.3%
O=C(CSc1nnc(Cn2nnc3ccccc32)o1)N(Cc1ccc(F)cc1)c1ccccc1,?,?,-22.3,·,-3.0,1.58µM*
SMILES,Lassa entry inh,MARV entry inh,Shiga toxin inh,FMDV inh,Cycloheximide cs,HCV inhibitor
CC1CCC(C(C)C)C(OCC(O)CN2CCN(Cc3ccccc3)CC2)C1 (stereo not drawn),8.91µM*,?,-9.2,?,-3.4,?
COc1cc(/C=C2/C(=O)NN(c3ccccc3)C2=O)cc(Br)c1O,·,·,3.8,9.8%,-3.4,5.0%
CCOc1ccc(/C(O)=C2/C(=O)C(=O)N(c3ncccn3)C2c2ccccc2)cc1 (stereo not drawn),1.0%,-10.2%,57.8*,-2.6%,66.4*,4.1%
COCCC(=O)N1CCC(Oc2ccc(C(=O)NCCCC3CCCC3)cc2)CC1,-25.6%,-14.5%,19.5,-26.2%,12.5*,?
O=C1c2ccccc2C(=O)N1c1nc(-c2cccs2)cs1,12.5%,10.2%[46.1 µM],9.9,-4.2%,8.2,-2.0%
CCC(CC)C(=O)Nc1ccc2nc(SCC(=O)N3c4ccccc4CC3C)sc2c1 (stereo not drawn),?,?,·,0.0%,·,·
CCOc1ccc(CCNC(=O)C2CCN(C(=O)N3CC(CC)Oc4ccccc43)CC2)cc1 (stereo not drawn),?,·,·,-2.4%,·,·
Cc1cccc(OC(C)C(=O)Nc2nc(-c3cccnc3)cs2)c1 (stereo not drawn),·,·,·,0.0%,·,·
CN1CCN(c2ccccc2NS(=O)(=O)c2ccc3c(c2)CCN3C(=O)C2CCC2)CC1,-24.9%,?,·,0.9%,·,2.8%
O=c1oc2ccccc2cc1-c1cn2cc(Cc3ccccc3F)sc2n1,-1.4%[46.1 µM],?,·,37.1%,·,·
Cc1c(/N=C(\[O-])Nc2ccc(Br)cc2)sn[n+]1C,·,·,94.5*,-40.3%,47.1*,?
NC(=O)c1c(NC(=S)Nc2ccc(F)cc2)sc2c1CCCC2,-19.7%,6.7%[46.1 µM],39.7,27.7%,17.5*,-3.2%
N#Cc1c(Nc2ccccc2)c(C=O)c[nH]c1=O,1.2%[46.1 µM],10.7%[46.1 µM],-7.4,-4.3%,-2.4,13.6%
O=C(NC1CCCc2ccccc21)c1cn2ccccc2n1 (stereo not drawn),7.3%,5.4%,15.3,43.3%,19.0*,?
O=C(Nc1cccc(NC(=O)c2cccs2)c1)c1cccnc1,0.3%[46.1 µM],?,8.8,-8.6%,2.8,-16.4%
CC1Oc2ccccc2C=C1/C=N/NC(=O)c1ccccc1O (stereo not drawn),-23.7%,-2.5%,+,-1.8%,43.4*,33.3%
CCOC(=O)c1c(CSc2ccc(C)cc2)n(C)c2cc(Br)c(O)c(CN(C)C)c12,·,·,-3.7,?,1.2,?
COc1ccc(CNC(=O)N2CCN(S(=O)(=O)c3ccc(C)cc3C)CC2)cc1,-11.5%,-23.5%,-11.0,-6.4%,7.2,?
O=C(NCCN1CCOCC1)c1ccccc1OCc1ccccc1,-4.1%,-19.5%,·,-5.0%,·,9.8%
CCOc1ccccc1NC(=O)CSc1nc(=O)n(Cc2ccncc2)c2c1CCC2,-4.5%,-21.4%,·,9.6%,·,3.9%
CCn1c2ccc(C)cc2c2nnc(SCCN3CCOCC3)nc21,?,?,-30.6,?,-1.8,-4.5%
COc1ccc(Cn2c(O)c(/C=N/NC(=O)c3ccccc3O)c(=O)[nH]c2=O)cc1,-2.2%,2.4%[46.1 µM],19.6,0.1%,13.0*,7.8%
COc1ccc(/C=N/Nc2nnc(-c3ccccc3)c(=O)[nH]2)cc1,?,1.8%,2.1,6.1%,3.3,5.6%
Clc1ccc2nc(N3CCCCC3)sc2c1,?,?,81.6*,11.1%,38.8*,?
CC1(C(=O)NC2CCCCCCC2)CCC(=O)N1CCN1CCOCC1 (stereo not drawn),13.9%,19.2%,18.8,·,-3.5,7.9%
NS(=O)(=O)c1cccc(NC(=O)COC(=O)COc2ccc3ccccc3c2)c1,-0.3%,?,-4.6,3.3%,-2.4,1.6%
COc1cc(/C=C(\C#N)c2nc3ccccc3[nH]2)ccc1OCc1ccccc1F,?,·,·,-12.3%,·,·
